Shown are actives, neighbours in structure and some others; about 5.1% of the full set was active somewhere.
MPTP block: permeability transition pore inhibition; isolated mouse mitochondria, Ca2+ swelling absorbance, 30 min; inhibition, % at 10 µM; 1.4% of 360,000 active;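 active = inhibition of 50% or more, scaled per plate between neutral and stimulator controls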;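 note: 0% = DMSO wells given calcium and 100% = 1 mM EGTA wells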
CRFR2-BP antag: antagonists of CRF-binding protein/CRF-R2 receptor complex | HEK293 CRF-R2/CRF-BP, CRF-induced calcium fluorescence | inhibition, % at 11.8 µM | AID 588475 | 0.59% of 350,000 active;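 active = inhibition of the ligand-induced calcium signal above about 50% at the single tested concentration, limit read from the data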
ANO1 block: inhibitors of mouse TMEM16A calcium-activated chloride channel; Q8BHY3; HEK293 TMEM16A/YFP iodide influx fluorescence, ionomycin; normalized B-score (activity score, 25-100; higher = stronger inhibition) at 10 µM; 1.2% of 310,000 active;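 active = ratio plate-corrected score three or more library SD toward inhibition, starting fluorescence score within five deviations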;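 note: score derived from kinetic fluorescence span divided by baseline fluorescence per well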
ANO1 activ: mouse TMEM16A channel activation, primary screen | Q8BHY3 | 0.3% of 340,000 active | B-score at 10 µM | HEK293 TMEM16A/YFP-H148Q/I152L, iodide quench fluorescence; active compounds read low;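 active = fluorescence-ratio B-score plate-corrected deviation score at least 3 library SD below zero, with starting fluorescence score within 5 deviations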;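 note: channel opened by trigger with iodide after compound preincubation; score built on the fluorescence ratio of max minus min over baseline; more negative score means more quench and so TMEM16A activation or potentiation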
CRFR2-BP ag: agonists of human CRF-binding protein/CRF-R2 receptor complex | activation, % at 13.2 µM | AID 588473 | 0.46% of 350,000 active | HEK293 CRF-R2/CRF-BP, calcium dye fluorescence (FLIPR); percent of saturating CRF peptide response;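 active = activation of at least 50%, plus an integration ratio under a set limit after plate pattern correction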;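 note: plate controls were neutral control wells without compound for no effect and CRF at EC100 for full effect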
NR3A LBD binder: modulators (binders) of human NR3A ligand-binding domain | NR3A LBD differential scanning fluorimetry, Tm shift; 0% = protein alone, 100% = glycine-bound protein | 2.5% of 340,000 active | Tm shift relative to glycine control, % at 25 µM;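 active = melting temperature shift of at least 10% of the positive control shift, at one fixed dose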
Numbers without * were called inactive; i = inactive; . = not tested or not shown.

SMILES	MPTP block	CRFR2-BP antag	ANO1 block	ANO1 activ	CRFR2-BP ag	NR3A LBD binder
OC(CNCc1ccc(F)cc1)(c1ccc(F)cc1)c1ccc(F)cc1	7	-53	i	i	4	4
COc1ccc(C(=O)NNC2=C(C(=O)C(F)(F)F)CCC2)cc1	49	17	i	i	0	0
CN1CCC(=NNC(=O)CN(c2ccccc2)S(=O)(=O)c2ccccc2)CC1	-1	1	i	i	0	10*
CN(C)S(=O)(=O)c1cccc(NC(=O)c2ccc(COc3ccccc3)cc2)c1	5	1	25*	i	4	-3
Cc1cc(C)c(CN2CCN(C(=O)Cn3ccc(N)nc3=O)CC2)c(C)c1	0	4	.	i	-2	0
O=C(Nn1cnnc1)c1ccc(Cl)cc1	1	10	i	i	0	-1
CSc1ccc(NC(=O)Nc2cccn(Cc3ccccc3)c2=O)cc1	-1	-4	100*	i	-1	-4
CCOc1ccc(CCNC(=O)CSc2nn(-c3ccc(C)c(Cl)c3)c(=S)s2)cc1OCC	9	-3	i	-6*	2	-11
CCOc1ccc(C(=O)OCCN(CC)CC)cc1	2	-20	i	i	3	0
NC(=O)c1ccc2nc(NC(=O)c3ccc(N)cc3)sc2c1	-1	-32	.	i	-3	14*
CCSc1nnc(-c2sc3nnc(-c4ccccc4)c(-c4ccccc4)c3c2N)o1	1	-38	i	i	116*	0
O=C(COc1cccc(Br)c1)Nc1ccc(N2CCOCC2)cc1N1CCOCC1	3	2	.	i	0	4
Cc1ccc(C)c(NC(=O)c2cc(-c3cc(C)ccc3O)n[nH]2)c1	0	-8	i	i	0	15*
CCOc1ccc(N2CC(C(=O)N3CCCCCC3)CC2=O)cc1 (stereo unspecified)	0	5	i	i	-1	4
COc1ccc(NC(=O)c2ccc(NC(=O)COC(=O)c3cnc(C)cn3)cc2)cc1	-3	7	i	i	1	-3
CC1=C(C(=O)N(C)C)CC(CC(=O)NCCc2ccccn2)C(=O)N1Cc1ccccc1 (stereo unspecified)	-1	8	.	.	2	.
COc1ccc(N(C)C(=O)C2CCCN2S(=O)(=O)c2cccc3nsnc23)c(OC)c1 (stereo unspecified)	-1	22	i	i	-1	-4
O=C1CCC/C(=N/NC(=O)c2sc3ccccc3c2Cl)C1	3	-57	i	i	53*	-2
N#C/C(=C\c1ccc(-c2ccccc2)cc1)c1nc(-c2ccco2)cs1	6	0	i	i	9	28*
CCOc1ccc(/C=N/NC(=O)c2nnn(-c3nonc3N)c2-c2cccs2)cc1	-2	-71	i	i	8	13*
CC(C)(C)C1=CC(=Nc2ccccc2N)C=C(C(C)(C)C)C1=O	38	-57	i	i	-2	-22
CC1CCN(S(=O)(=O)c2ccc(Cl)cc2)CC1	-2	7	i	i	-1	0
Cc1ccccc1OCCSc1nc2ccccc2n1CCC(=O)O	1	4	i	i	-2	-2
COCCOC(=O)/C(=C/c1ccc(OC(=O)c2ccccc2)cc1)C(C)=O	0	-175	i	i	57*	1
COc1ccc(C2C(C(=O)c3cccs3)=C(O)C(=O)N2c2nnc(C)s2)cc1OC (stereo unspecified)	0	-26	i	i	21	2
SMILES	MPTP block	CRFR2-BP antag	ANO1 block	ANO1 activ	CRFR2-BP ag	NR3A LBD binder
CCOc1ccccc1NC(=O)CNC(=O)Cc1ccccc1	-1	52*	i	i	0	-1
COc1cc(/C=N/Nc2ccc([N+](=O)[O-])cc2S(=O)(=O)N2CCOCC2)cc(OC)c1OC	0	11	i	i	3	0
Cc1cc(-n2c(SCC(=O)Nc3ccc(F)c(F)c3)nc3n[nH]c(C)c3c2=N)ccc1Cl	1	-6	i	i	0	26*
COc1ccc(S(=O)(=O)NCC(c2ccco2)N2CCc3ccccc3C2)cc1 (stereo unspecified)	1	4	i	i	-2	0
Cc1ccc(NC(=O)CSc2nnnn2C)cc1S(=O)(=O)N1CCCCC1	-2	-3	.	.	-1	.
Brc1ccc(C=Nc2ccc(Nc3ccccc3)cc2)s1	-1	-14	i	i	-2	12*
Cc1nc2ccccn2c1-c1csc(Nc2cccc(O)c2)n1	18	-1	.	i	0	2
CCOc1ccc(N=Nc2c(=O)[nH]n3c(=O)c4c([nH]c23)CCCC4)cc1	-10	51*	i	i	-6	5
O=C1CCc2cc(S(=O)(=O)NCc3ccc(F)cc3)cc3c2N1CCC3	0	0	i	i	2	-1
Cc1ccc(NC(=O)c2ccc3c(c2)OCO3)cc1Cl	1	26	i	i	-3	17*
CN(C)c1ccc(-c2noc(C3CCN(C(=O)Nc4ccc(Cl)cc4)CC3)n2)cc1	9	-15	i	-4.6*	0	-22
COc1ccc(NC(=O)NC[C@@H]2CC[C@@H](Cc3ccc(-c4ccccc4)cc3)O2)cc1	3	19	.	.	-3	11*
O=C(NCCCN1CCOCC1)c1ccc(NS(=O)(=O)c2ccccc2)cc1	-1	0	i	i	1	0
CCOc1ccccc1N1CCN(C(=O)c2ccc3c(c2)OCO3)CC1	-1	0	i	i	-1	10*
CCN1C(=O)[C@@H]2[C@H](C1=O)[C@@H]1C(=O)Nc3ccccc3C(=O)N1[C@@H]2c1ccc(OC)cc1	-1	4	i	i	-1	-2
CN(C)c1ccnc(Oc2ccccc2)c1C#N	-1	11	.	i	-1	-1
COc1cc(NC(=O)c2cccc([N+](=O)[O-])c2)ccc1NC(=O)c1ccco1	2	15	i	i	-3	27*
COc1ccc(N2CCN(C(=O)c3ccc4c(c3)CCN4S(C)(=O)=O)CC2)cc1	1	2	.	.	-1	.
CCN(CC)S(=O)(=O)c1cccc(NC(=O)CN2C(=O)NC3(CCC(C)CC3)C2=O)c1 (stereo unspecified)	-1	-9	.	i	-1	0
CC1(C(=O)NC2CCN(Cc3ccccc3)CC2)CCN1Cc1ccc2ccccc2c1 (stereo unspecified)	1	.	.	.	.	.

Source: PubChem BioAssay
